Most compounds without a hit are left out; they make up all but 1.5% or so of the library.
NTR1 agonist: NTR1 (human) agonism. P30989. NTR1-U2OS beta-arrestin-GFP spot imaging, agonist mode. activation, % at 20 µM. hit rate 0.17% among 330,000;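 active means activation at or above 40% of the spot to cytoplasm intensity ratio, with at least 20 cells analyzed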;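 further: 0% = DMSO without peptide and 100% = 100 nM NTR1 peptide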
ABHD5-PLIN5 inh: inhibitors of human ABHD5-perilipin-5 interaction; Split G. princeps luciferase complementation, luminescence, 4 h; inhibition, % at 4 µM; hit rate 0.78% among 360,000; AID 602281;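 active means inhibition above the mean inhibition across every tested compound plus 3 SD, cut at about 22% in these data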;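 further: 0% = DMSO only wells and the 100% control is not disclosed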
TLR9-MyD88 block: blocks human TLR9 binding to MyD88 | hit rate 0.21% among 340,000 | CHO BLA complementation TLR9-MyD88, CCF4 FRET ratio | Q9NR96+Q99836 | inhibition, % at 4.98 µM;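 active means inhibition above the mean over all tested compounds plus 3 SD, cut at about 21% in these data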;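 further: 0% = DMSO only wells and 100% = clavulanate BLA inhibitor control wells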
Beta2AR agonist: agonists of human beta-2 adrenergic receptor inducing internalization; response, % (concentration not given with the values); P07550; Am2.2-beta2AR cells, FAP receptor internalization, flow cytometry; AID 504454; hit rate 0.43% among 340,000;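 active means response above a set limit, near 3 SD of response in nonfluorescent compounds, cut at about 42% in these data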
NOD2 RIPK2 PPI: blocks binding of human NOD2 to RIPK2; inhibition, % at 4.98 µM; CHO BLA complementation NOD2-RIPK2, CCF4 ratio; hit rate 0.38% among 360,000; AID 624267; in the data active means inhibition above about 21%;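 further: 0% = vehicle only and 100% = reference blocker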
TLR4 MyD88 comp: inhibitors of human TLR4-MyD88 binding; O00206+Q99836; HeLa CL3-4 TLR4/MyD88 BLA complementation, FRET ratio; inhibition, % at 8.4 µM; hit rate 0.18% among 200,000; AID 861; in the data active means inhibition above about 25%;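 further: 0% = vehicle and 100% = reference inhibitor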
Target sequence (O00206 whole entry, looked up): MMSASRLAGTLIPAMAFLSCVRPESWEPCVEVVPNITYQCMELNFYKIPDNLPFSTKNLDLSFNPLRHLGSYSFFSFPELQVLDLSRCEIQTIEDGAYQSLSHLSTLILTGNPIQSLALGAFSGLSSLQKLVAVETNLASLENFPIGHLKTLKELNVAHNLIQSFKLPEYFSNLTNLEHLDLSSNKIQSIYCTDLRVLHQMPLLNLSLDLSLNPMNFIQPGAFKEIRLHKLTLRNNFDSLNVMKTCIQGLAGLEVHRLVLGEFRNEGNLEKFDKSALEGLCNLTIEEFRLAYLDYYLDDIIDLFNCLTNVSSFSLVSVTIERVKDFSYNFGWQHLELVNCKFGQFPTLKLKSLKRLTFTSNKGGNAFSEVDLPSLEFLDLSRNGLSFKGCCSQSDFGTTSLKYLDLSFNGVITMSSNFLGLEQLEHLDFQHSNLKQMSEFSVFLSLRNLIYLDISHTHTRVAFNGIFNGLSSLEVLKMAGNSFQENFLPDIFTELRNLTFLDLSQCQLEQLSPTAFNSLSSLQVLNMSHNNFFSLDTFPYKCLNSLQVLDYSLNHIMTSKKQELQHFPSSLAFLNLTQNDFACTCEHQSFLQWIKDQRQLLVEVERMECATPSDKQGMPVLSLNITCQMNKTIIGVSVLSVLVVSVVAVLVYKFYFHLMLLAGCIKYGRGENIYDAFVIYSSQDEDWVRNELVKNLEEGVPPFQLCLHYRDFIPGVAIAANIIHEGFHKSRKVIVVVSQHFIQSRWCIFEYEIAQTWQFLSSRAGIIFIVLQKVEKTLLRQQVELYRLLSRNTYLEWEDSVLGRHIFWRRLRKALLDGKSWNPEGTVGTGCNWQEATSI
Target sequence (Q99836 whole entry, looked up): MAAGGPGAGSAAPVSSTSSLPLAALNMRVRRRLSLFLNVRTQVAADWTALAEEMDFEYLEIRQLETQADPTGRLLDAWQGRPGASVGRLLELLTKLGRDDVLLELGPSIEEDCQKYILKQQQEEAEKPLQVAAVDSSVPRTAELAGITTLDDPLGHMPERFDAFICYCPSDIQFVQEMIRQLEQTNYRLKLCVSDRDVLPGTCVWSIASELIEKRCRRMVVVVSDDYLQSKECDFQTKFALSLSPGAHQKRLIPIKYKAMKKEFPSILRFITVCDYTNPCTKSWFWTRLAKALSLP
NOD2 RIPK2 conf: confirmation of human NOD2-RIPK2 interaction inhibitors. CHO cells, NOD2-RIPK2 BLA complementation, CCF4 FRET. shares compounds with NOD2 RIPK2 PPI. inhibition, % at 4.98 µM. hit rate 70% among 1,200. AID 624370;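 active means mean inhibition across replicates above a set limit taken from the earlier primary screen, cut at about 21% in these data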;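 further: 0% = DMSO-only wells and the high end = clavulanate BLA-blocked wells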
NOD2 BLA counter: NOD2-RIPK2 counterscreen BLA reporter activity | inhibition, % at 4.98 µM | shares compounds with NOD2 RIPK2 PPI | CHO BLA reporter, CCF4 FRET ratio | AID 624371 | hit rate 57% among 1,200;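 active means mean inhibition above the low-control mean inhibition plus three low-control SD, cut at about 11% in these data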;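 further: 0% = DMSO only wells and 100% = clavulanate high control wells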
The depositor's hits bear a star; . = no result shown.

SMILES	NTR1 agonist	ABHD5-PLIN5 inh	TLR9-MyD88 block	Beta2AR agonist	NOD2 RIPK2 PPI	TLR4 MyD88 comp	NOD2 RIPK2 conf	NOD2 BLA counter
COc1ccc(OC)c(CN2C(=O)CCC2(C)c2nnnn2-c2c(C)cccc2C)c1 (centres undefined)	.	-2	.	.	-11	.	.	.
COC(=O)[C@]12CCCCC=C1N(CCc1ccc(OC)c(OC)c1)C(=O)[C@H](CC(=O)N1CCN(C(=O)c3ccco3)CC1)C2	.	7	.	.	3	.	.	.
O=C(c1ccc(Cl)cc1)c1c[nH]c(C(=O)NNc2cccc(Cl)n2)c1	2	4	5	0	23*	8	1	2
Cc1cc(-c2ccccc2)nc(N/N=C/c2ccc(O)cc2)n1	2	5	1	11	8	.	.	.
COc1ccc(CN2C(=O)CSCC2(C)C(=O)Nc2ccc3c(c2)OCCO3)cc1 (centres undefined)	.	-5	.	.	1	.	.	.
O=C1C=C(c2c(O)ccc3ccccc23)c2ccccc2C1=O	.	91*	-5	76*	21*	.	15	-11
CC(=O)Nc1ccc2sn(-c3ccccc3)c(=O)c2c1	.	85*	5	.	30*	.	22*	-4
COC(=O)C12OCC34C(CC5C(C)=C(O)C(=O)CC5(C)C3C(O)C1O)OC(=O)C(OC(=O)C=C(C)C)C24 (centres undefined)	.	-5	-10	-15	28*	.	25*	-5
CC1(C)CC(=O)C(C=Nc2ccc(C(=O)c3ccccc3)cc2N=CC2=C(O)CC(C)(C)CC2=O)=C(O)C1	-1	-19	18	11	27*	14	-3	-3
COCCOC(=O)c1[nH]c2c(c1C)C(=O)CC(c1ccco1)C2 (centres undefined)	3	15	-8	25	-1	2	.	.
C#CCNC(=O)C[C@@H]1C[C@@]2(C(=O)OCC)CCCC=C2N(Cc2ccccc2)C1=O	.	2	.	.	-3	.	.	.
CCCCCNC(=O)C(CCc1ccccc1)n1c(=O)c(-c2cc3ccccc3[nH]2)nc2ccccc21 (centres undefined)	.	-10	.	.	44*	.	41*	66*
COc1ccc(CNC(=O)C2Cc3c(-c4ccccc4Oc4ccccc4)ccnc3O2)cc1OC (centres undefined)	.	6	.	.	-3	.	.	.
CC1(C(=O)NS(=O)(=O)c2cccc(F)c2)CCN1C(=O)CC1CCCCC1 (centres undefined)	.	1	.	.	8	.	.	.
CN(C)c1ccc(-c2ccnc3c2CC(C)(C(=O)NCC2CC2)O3)cc1 (centres undefined)	.	-3	.	.	-2	.	.	.
O=C(CCCN1C(=O)/C(=C\c2cccs2)SC1=S)Nc1cccc(C(=O)O)c1	0	1	3	14	24*	2	5	-4
O=[N+]([O-])c1cc(Br)c(Nc2ccccc2)c([N+](=O)[O-])c1	39	7	9	47*	41*	.	58*	-8
Cc1ccc(Sc2c(O)c3ccccc3n(C)c2=O)cc1	.	1	-1	-4	-2	-2	.	.
NC(=S)N=Nc1c(O)n(Cc2ccccc2)c2ccccc12	8	-2	2	-7	-8	-15	.	.
CC1(C(=O)Nc2ccc3c(c2)OCCO3)CCN1C(=O)c1cccc(F)c1 (centres undefined)	.	-5	.	.	1	.	.	.
Fc1cccc(Nc2c3c(nc4ccccc24)CCC3)c1	6	8	-7	-6	22*	.	5	-1
O=c1oc2cc(O)ccc2cc1-c1ccccc1	1	-9	8	3	23*	.	28*	40*
Cc1ccc(S(=O)(=O)Oc2ccccc2/C=N/NC(N)=S)cc1	1	-9	-4	5	24*	-9	11	0
O=C(NC(=S)Nc1sc2c(c1C(=O)O)CCCC2)c1ccccc1	4	5	-1	5	35*	.	1	-7
Cc1n[nH]c(=O)n1-c1ccc(C(C)(C)C)cc1	1	-12	-11	4	-11	6	.	.
SMILES	NTR1 agonist	ABHD5-PLIN5 inh	TLR9-MyD88 block	Beta2AR agonist	NOD2 RIPK2 PPI	TLR4 MyD88 comp	NOD2 RIPK2 conf	NOD2 BLA counter
COc1ccc(S(=O)(=O)N2CCCC(c3cc(C(=O)NCc4cccnc4)no3)C2)cc1 (centres undefined)	.	12	.	.	-8	.	.	.
CCC(=O)Oc1ccc2c(c1)O/C(=C\c1ccco1)C2=O	-1	15	.	-1	44*	.	56*	61*
N#Cc1ccc2sn(-c3ccccc3)c(=O)c2c1	.	34*	10	.	25*	.	50*	12*
COc1c(O)c(=O)n2c3ccccc3c3ccnc1c32	-1	0	18	1	26*	.	21	18*
Cc1cccnc1C(NC(=O)C1CCN(CCCc2ccccc2)CC1)c1ccc(Cl)cc1 (centres undefined)	.	7	.	.	-6	.	.	.
Nc1c(C(=O)Nc2ccc(Br)cc2)sc2nc(-c3ccco3)ccc12	4	0	36*	22	26*	23	67*	66*
CN1CCC(N2CCN(C3CN(C4CCCCC4)S(=O)(=O)C3)CC2)CC1 (centres undefined)	.	1	.	.	-12	.	.	.
CC(=O)Nc1ccc(NC(=O)CSc2ncc(C(=O)Nc3ccc(F)cc3)c(=O)n2C)cc1	2	-2	1	1	-6	.	.	.
CSc1ccc(CN2CCC(C)(Oc3cccc(Cl)c3)C2)cc1 (centres undefined)	.	0	.	.	-14	.	.	.
N#CC1=C(N)OC2=C(CC/C2=C\c2ccccc2)C1c1ccccc1 (centres undefined)	-2	1	7	-173	6	13	.	.
CNc1cc(-c2cc(OC)ccc2OC)ncn1	.	-1	.	.	9	.	.	.
CC(C)(C)NC(=O)C(C1CC1)n1c(=O)c(-c2cc3ccccc3[nH]2)nc2ccccc21 (centres undefined)	.	-13	.	.	42*	.	39*	62*
CCCCOC(=O)Nc1ccc(C(=O)OC)cc1	4	-3	-8	-1	-5	2	.	.
COC[C@@H]1CCCN1[C@H]1CS(=O)(=O)N[C@@H]1COCc1ccccc1	.	7	.	.	7	.	.	.
Clc1nc(Cl)c2ncn(-c3ccccc3)c2n1	.	6	5	17	22*	.	41*	11*
Cc1cc(C)c(S(=O)(=O)N(C)c2ccccc2)c(C)c1	1	-9	-6	10	34*	15	-4	-2
Cc1cccc(C)c1NC(=O)C(C1CC1)n1c(=O)c(-c2cc3ccccc3[nH]2)nc2ccccc21 (centres undefined)	.	2	.	.	47*	.	42*	67*
Cc1[nH]c(=S)c(C#N)c2c1CCCC2	0	3	2	-9	27*	-10	-9	-6

Compound activity deposited in PubChem BioAssay by several laboratories.
